In all, about 48,000 compounds went through this assay and about 13,000 (27%) showed an effect of 50% or more. This is one part of the list.
The compounds below were run on Wolbachia pipientis (assay: Anti-Wolbachia Cell-Based Screen). Conditions: 5 µM.
Format: functional
Design: scale not given: in the data most compounds retested in dose-response had high values

Row | SMILES | Percent Effect [%]
1 | CCc1nc2ccccc2c(=O)n1CC1(O)CCN(CC(=O)OC)CC1 | 94.95
2 | CC1CN(CC2CCCCC2)CCN1c1ccc2nncn2n1 (centres undefined) | -9.658
3 | COc1cccc(-c2noc3c2CN(c2ncnc4c2CCC4)CC3)c1 | -1.898
4 | CCCc1n[nH]c(C2CN(Cc3nnc(C4CC4)o3)CCO2)n1 (centres undefined) | -2.84
5 | CC(C)C(C)(C#N)NC(=O)Cn1cc(Cl)cn1 (centres undefined) | -4.371
6 | Cc1ccc(N2CCCC(NCC(=O)NCC3CC3)C2)nn1 (centres undefined) | 1.938
7 | CNC(=O)c1cnn2c(C3CCCN3C)ccnc12 (centres undefined) | 176.6
8 | CCN1CCCC(c2c(-c3ccccc3)ncn2Cc2cccnc2)C1 (centres undefined) | -13.51
9 | Cc1cccc2[nH]c(C3CCCN3Cc3ccc(CO)o3)nc12 (centres undefined) | -7.499
10 | Cc1nc(CN2CCC(CNC(=O)CCC3CCCC3)CC2)oc1C | -6.137
11 | Cc1cn2c(n1)CCC(NC(=O)c1nc(C)ncc1Cl)C2 (centres undefined) | -6.875
12 | COc1ccc(CN(C)c2nccc(-c3cn(C)nc3C)n2)cc1 | -45.72
13 | CCN1CC2(CCC1=O)CCN(Cc1nncn1C)CC2 | -22.02
14 | COc1ncc(CN2C[C@@H]3C[C@@H](O)CN3C[C@@H]2Cc2ccccc2)cn1 | 106.8
15 | Cc1cc(Cc2ccccc2F)cc(C2CCCNC2)n1 (centres undefined) | 100.5
16 | CN(CCc1nc(-c2cccc(Cl)c2)no1)CCn1cccn1 | 14.68
17 | CCCN1C[C@H]2CC[C@@H]1CN(c1nnc(C(C)C)s1)C2 | 100.1
18 | Cn1cc(CN2C[C@@H]3CCCO[C@@H]3[C@H](NC(=O)CC3CC3)C2)cn1.O=C(O)C(F)(F)F | -5.365
19 | O=C(NCCc1nc(-c2ccccn2)no1)c1ccc(C2CCCO2)s1 (centres undefined) | 1.168
20 | CNc1cccc(C2CCN(C(C)=O)CC2)n1 | 105.5
21 | Cc1ccc(N2CCCC(N(C)Cc3nnc(C4CC4)o3)C2)nn1 (centres undefined) | -13.84
22 | CN1CCCC2(CC1)CCN(C(=O)CCc1ccccc1F)CC2 | -19.97

Row | SMILES | Percent Effect [%]
23 | CSc1ccc(NC(=O)NCC(O)C(C)C)cc1F (centres undefined) | -14.41
24 | CCc1nc(C(=O)NCc2ccc(N3CCNC(=O)C3)c(F)c2)c[nH]1 | -14.99
25 | CS(=O)(=O)Nc1ccc(-n2c(CCCO)nc3ccccc32)cn1 | -0.6251
26 | CCCc1n[nH]c(C2CN(C(=O)c3ccc[nH]3)CCO2)n1 (centres undefined) | 125.3
27 | COCc1noc(-c2nn(-c3ccccc3F)c3c2CCC3)n1 | -4.596
28 | CCn1nc(C)cc1C(=O)OCCNc1ncnc2ccccc12 | -8.299
29 | CCN(C)S(=O)(=O)c1ccc(Cl)cc1C#N | -3.723
30 | Cn1cc(-c2ncc3c(c2C(=O)O)CCN(Cc2ccco2)C3)cn1.O=C(O)C(F)(F)F | 100.1
31 | CNc1ncc(CN(C)c2nccc(CCC(F)(F)F)n2)cn1 | -7.876
32 | CC1CCN(C(=O)[C@H]2C[C@@H]3CCN(CC4CCOCC4)C[C@H]3O2)CC1.O=C(O)C(F)(F)F | -1.273
33 | FC(F)(F)Cn1ccnc1CNCCn1cccn1 | -10.84
34 | Cc1c(CS(C)(=O)=O)cccc1NC(=O)CC1CCCC1 | -14.57
35 | O=C(CCCc1ccccn1)NCC(O)c1c(F)cccc1F (centres undefined) | 14.04
36 | Cn1nc(CNC(=O)c2ccc(OC(F)(F)F)cc2)c2c1CCOC2 | 101.2
37 | CN1CCCC(Cc2ccnc3ccncc23)CC1 (centres undefined) | -6.52
38 | CN(CCCc1nccn1C)C(=O)C1CCN(C(=O)C2CCCC2)CC1 | -7.854
39 | CNC(=O)CC1CCN(C(=O)NCC2(c3ccccc3F)CC2)CC1 | 17.39
40 | Cl.Cn1cncc1CN1CCc2nc3sccc3c(=O)n2CC1 | 103.5
41 | COc1ccc2cccc(CC(=O)NCc3nccc(N)n3)c2c1 | -13.23
42 | COCCNC(=O)c1cc2c(s1)CCN2S(C)(=O)=O | 90.75
43 | COCCNS(=O)(=O)c1cccc2c1CN(C(=O)c1cc(C)on1)CC2 | -0.4963
44 | COc1ccc(Br)cc1CC(=O)N1CCCC1 | 26.87
